NIH3T3 tox – cytotoxic compounds in NIH 3T3 cells; NIH 3T3 viability, CellTiter-Glo ATP luminescence, 48-72 h; Potency, µM (top dose mostly 96.7 µM), hits mostly inhibitors; hit rate 4.3% among 94,000; AID 1345082; further: nearly all actives have a fitted effect of over 55% in size
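First NIH 3T3 cells are plated at 400 cells/well; next compound is pinned in; then plates incubate 48 or 72 hr at 37 °C; finally CellTiter-Glo is added and luminescence read after 10 min.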
SNCA viab count – reduces viability of HEK-293 SNCA reporter cells. HEK-293-SNCA-luc viability, GF-AFC fluorescence, 24 h. Potency, µM (top dose mostly 57.1 µM), usual class: cytotoxic. hit rate 0.12% among 150,000; further: nearly all actives have a fitted effect of over 30% in size
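Cytotoxicity counterscreen: after 24 h compound treatment of genome-edited SNCA-luciferase HEK-293 cells, live-cell protease substrate GF-AFC read by fluorescence after 30 min; activity scaled between DMSO (0%) and medium-only (-100%), curves Hill-fitted.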
SNCA expr inhib – SNCA gene expression inhibition; AID 1671194; Potency, µM (titrated, usually from 57.2 µM), actives largely listed as inhibitors; hit rate 0.17% among 140,000; HEK-293 SNCA-luciferase knock-in, luminescence, 24 h; further: nearly all actives have a fitted effect of over 45% in size
HEK293 tox – cytotoxic compounds in HEK 293 cells | HEK 293 viability, ATP luminescence (CellTiter-Glo), 48-72 h | hit rate 6.6% among 94,000 | Potency, µM (titrated, usually from 115 µM), most hits filed as inhibitors; further: nearly all actives have a fitted effect of over 60% in size
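Pintool-delivered compounds were incubated with HEK 293 cells (250 cells/well) at 37 degree Celsius for 48 or 72 hr. ATP-dependent luminescence (CellTiter-Glo) then reported remaining viable cells.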
Luciferase inh – blocks purified firefly luciferase enzyme activity; hit rate 2.5% among 76,000; Potency, µM (titrated, usually from 115 µM), actives largely listed as inhibitors; P08659; purified P. pyralis luciferase, luminescence, biochemical; AID 1347043; further: nearly all actives have a fitted effect of over 65% in size
Target sequence (P08659 whole entry, looked up): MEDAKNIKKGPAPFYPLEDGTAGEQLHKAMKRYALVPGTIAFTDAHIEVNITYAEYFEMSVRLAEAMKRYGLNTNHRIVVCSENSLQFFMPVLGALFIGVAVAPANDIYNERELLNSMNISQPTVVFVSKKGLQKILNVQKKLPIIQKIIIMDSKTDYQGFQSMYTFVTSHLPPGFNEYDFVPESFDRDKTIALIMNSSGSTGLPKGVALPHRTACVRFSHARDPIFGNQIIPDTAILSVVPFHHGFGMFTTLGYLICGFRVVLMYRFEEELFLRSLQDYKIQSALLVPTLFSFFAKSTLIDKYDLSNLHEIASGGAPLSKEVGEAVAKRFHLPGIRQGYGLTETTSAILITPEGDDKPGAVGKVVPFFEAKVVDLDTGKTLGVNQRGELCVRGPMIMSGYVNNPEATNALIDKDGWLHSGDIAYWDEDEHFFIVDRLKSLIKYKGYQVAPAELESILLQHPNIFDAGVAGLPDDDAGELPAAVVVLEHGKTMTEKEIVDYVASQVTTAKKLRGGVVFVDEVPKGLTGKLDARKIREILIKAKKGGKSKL
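Purified P. pyralis luciferase (10nM final) in 50mM Tris acetate pH 7.5, 10mM Mg acetate, 0.01% Tween-20, 0.05% BSA with 10uM D-luciferin and 10uM ATP. Compounds titrated qHTS. Luminescence imaged on CCD.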
hNpr1 antagonist – blocks ANP-stimulated signaling of human Npr1 receptor; HEK293 hNpr1 GloSensor cGMP, ANP-stimulated luminescence; P16066; Potency, µM (doses to about 46.3 µM), usual class: inhibitors; hit rate 1.6% among 76,000; calls by dose curve; further: nearly all actives have a fitted effect of over 60% in size
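Compound pre-incubated 30 min at room temperature on GloSensor-loaded HEK293 cells stably carrying hNpr1 and the pGS-40F cGMP biosensor. Stimulation uses hNppA at 0.1 nM final; luminescence is taken at baseline and 20 min post-agonist.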
Of the large screens only hits and unclear results are named; the others gave an inactive call; ! = repeats disagree. Most compounds without a hit are left out; they make up all but 7.2% or so of the library. Unless noted, the call rests on the fitted dose curve; in most records, active means well fitted curve in the direction sought with a large enough effect; inconclusive means small, poorly fitted or top-dose-only effect, or another doubt; inactive means no such curve, though single readings can be large; an effect the other way counts as inactive or inconclusive.

CCC(C)S(=O)(=O)c1oc(-c2cccs2)nc1S(=O)(=O)c1ccccc1 (configuration not stated)	SNCA viab count 2.8µM, SNCA expr inhib inconclusive (no result: NIH3T3 tox, HEK293 tox, Luciferase inh, hNpr1 antagonist)
Cc1nnc2ccc(N3CCN(S(C)(=O)=O)CC3)nn12	none (no result: SNCA viab count, SNCA expr inhib, Luciferase inh, hNpr1 antagonist)
CCCN(CC1CCOC1)S(=O)(=O)c1ccc(F)cc1 (configuration not stated)	NIH3T3 tox inconclusive
NC(=O)COc1ccc(C(=O)N[C@@H]2CNCCC[C@H]2O)cc1	none
O=C(Nc1cccc(-c2ccc(N3CCCC3)nn2)c1)Nc1cc(F)ccc1F	NIH3T3 tox inconclusive, HEK293 tox inconclusive, Luciferase inh 5µM, hNpr1 antagonist inconclusive
CCc1ccc(C(=O)N2CCC3(CC2)N=C(c2ccc(C)cc2)NO3)cc1	HEK293 tox inconclusive, Luciferase inh 40µM, hNpr1 antagonist inconclusive
O=C(OCc1ccccc1)N1CCOCC12CCN(Cc1ccc(O)cc1)CC2	NIH3T3 tox 79µM, HEK293 tox inconclusive
O=C(NCc1ccc(F)cc1)C1CCCCN1Cc1ccc(-c2ccsc2)cc1 (configuration not stated)	NIH3T3 tox inconclusive, HEK293 tox 40µM (no result: Luciferase inh, hNpr1 antagonist)
Cc1ccc(-c2cc(C(=O)NCCc3ccc(F)cc3)c3cnn(C)c3n2)c(C)c1	NIH3T3 tox inconclusive, HEK293 tox 40µM (no result: Luciferase inh, hNpr1 antagonist)
CCn1c2c(c(=O)n1Cc1ccccc1)CCN(Cc1cncc(OC)c1)C2	NIH3T3 tox 79.4µM
CC1Oc2ccc(NC(=O)c3ccc(F)cc3)cc2CN(Cc2ccccc2Cl)C1=O (configuration not stated)	NIH3T3 tox inconclusive, HEK293 tox inconclusive
CC(C)(C)c1oc(C(N)=O)cc1CN1CCC2(CCCNC2=O)C1 (configuration not stated)	none
COC(=O)CNC(=O)C1CCCN1C(=O)c1cccc(-c2cccc(OC)c2)c1 (configuration not stated)	NIH3T3 tox inconclusive, HEK293 tox 45µM (no result: Luciferase inh, hNpr1 antagonist)
C=CCNC(=O)CN1CC2CC(C1)[C@H]1CCCC(=O)N1C2 (some centres not stated)	none
O=c1c2c(n(Cc3cccnc3)n1CCc1ccccc1)CN(CC1CC1)CC2	NIH3T3 tox 39.8µM, SNCA expr inhib inconclusive
CN1c2cc(C(=O)Nc3ccc(Oc4ccccc4)cc3)ccc2C(=O)N2CCCCCC21 (configuration not stated)	NIH3T3 tox inconclusive, HEK293 tox 10µM, Luciferase inh inconclusive, hNpr1 antagonist inconclusive
COc1ccc(NC(=O)C2=NO[C@@H]3CN(c4cccnc4)C[C@H]23)cc1	NIH3T3 tox inconclusive, HEK293 tox inconclusive, Luciferase inh 35µM, hNpr1 antagonist inconclusive
CC(=O)NC1C(OC2CCC3(C)C(CCC4(C)C3CC=C3C5CC(C)(C)CCC5(C(=O)O)C(O)CC34C)C2(C)C)OC(CO)C(O)C1O (configuration not stated)	none (no result: NIH3T3 tox, SNCA expr inhib, HEK293 tox, Luciferase inh, hNpr1 antagonist)
Cc1cccc(-c2noc([C@@H]3Cc4nc[nH]c4CN3C(=O)NC3CCCCC3)n2)c1	NIH3T3 tox 71µM, HEK293 tox inconclusive, Luciferase inh 40µM
CCNC(=O)N1CCCC1c1noc(CCC(=O)N2CCN(c3ccccc3)CC2)n1 (configuration not stated)	none
Cc1nn(C(=O)CCCC(=O)N2CCC(CCOc3ccc(F)cc3)C2)c2ccccc12 (configuration not stated)	hNpr1 antagonist inconclusive
COc1ccc(NC(=O)C2CN(S(=O)(=O)C3CC3)CC23CCCCC3)c(OC)c1 (configuration not stated)	none
O=C(C1CCCN1C(=O)c1ccc(F)cc1)N1CCC(c2nc3ccncc3[nH]2)CC1 (configuration not stated)	none (no result: Luciferase inh, hNpr1 antagonist)
CCCN(C)c1nccnc1OC1CCN(C(=O)Cc2ccccc2OC)C1 (configuration not stated)	NIH3T3 tox inconclusive, HEK293 tox inconclusive, Luciferase inh 35µM
COCC(=O)N[C@H]1C[C@@H](CO)N(Cc2c[nH]c3ccccc23)C1	none
Cc1c(-c2ccccc2F)[nH]c2ccc(CNC(=O)CN3CC(=O)NC3=O)cc12	NIH3T3 tox inconclusive, HEK293 tox inconclusive, Luciferase inh 15.8µM
CCOc1ccc(NC(=O)CN2C(=O)NC(c3ccccc3OCC)C3=C2COC3=O)cc1 (configuration not stated)	none
Cc1cc(C(=O)N[C@@H]2C[C@H](COc3ccc(S(C)(=O)=O)cc3)[C@@H](O)[C@H]2O)nn1C	none
CCOc1ccc(NC(=O)c2ccc3c(c2)N(C)C2CCCCCN2C3=O)cc1 (configuration not stated)	NIH3T3 tox inconclusive, HEK293 tox inconclusive, Luciferase inh inconclusive
COc1ccc(NC(=O)c2ccc(CN3C(=O)NC4(CCOCC4)C3=O)cc2)cc1	Luciferase inh 28.2µM
CN1C(=O)COC[C@@H]1[C@H](O)c1ccc(NC(=O)c2ccc(C#N)cc2)cc1	none
O=C(NC1CCCCC1)c1nc2sccn2c1-c1ccccc1	NIH3T3 tox inconclusive, HEK293 tox 63.1µM (no result: Luciferase inh, hNpr1 antagonist)
C=CC(=O)Nc1cccc(Nc2nc(NC3CCC(N(C)C)CC3)nc3c2ncn3C(C)C)c1 (configuration not stated)	SNCA viab count inconclusive, SNCA expr inhib 3.04µM (no result: NIH3T3 tox, HEK293 tox, Luciferase inh, hNpr1 antagonist)
COc1ccc(CN2Cc3cc(NC(=O)c4ccc(F)cc4F)ccc3OC(C)C2=O)c(OC)c1 (configuration not stated)	NIH3T3 tox inconclusive, HEK293 tox 45µM
Cc1ccccc1C(=O)N(C)Cc1ccc(-c2ccccc2)cc1	NIH3T3 tox 50µM, HEK293 tox inconclusive, hNpr1 antagonist inconclusive
O=C(NCc1ccccc1)c1ccc2nnc(-c3ccoc3)n2c1	NIH3T3 tox inconclusive, SNCA expr inhib inconclusive (no result: Luciferase inh, hNpr1 antagonist)
Cc1nn(C)c(C)c1-c1ccnc(NCC2CC(=O)N(C3CCCC3)C2)n1 (configuration not stated)	HEK293 tox inconclusive
CCOc1ccc(-n2nc3ccc(NC(=O)Cc4ccccc4)cc3n2)cc1	SNCA viab count 28µM, SNCA expr inhib 28µM (no result: NIH3T3 tox, HEK293 tox, Luciferase inh, hNpr1 antagonist)
CC(=O)O[C@H]1C[C@@](O)(C(C)C)C2[C@@H](OC(=O)c3ccc(O)cc3)C[C@@]3(C)O[C@H]3C[C@]21C (some centres not stated)	none (no result: NIH3T3 tox, SNCA expr inhib, HEK293 tox, Luciferase inh, hNpr1 antagonist)
COc1ccc(C(=O)N2CCC3(CC2)N=C(c2ccc(C)cc2)NO3)cc1	HEK293 tox inconclusive, Luciferase inh inconclusive
COc1ncccc1Nc1cnc2ccc(N(C)C)nn12	NIH3T3 tox inconclusive, HEK293 tox inconclusive
COc1ccc(-c2ccnc3nc(Cc4ccc(F)cc4)nn23)c(F)c1	NIH3T3 tox inconclusive, HEK293 tox 25µM
CCCOc1ccc(CNC(=O)c2c(OCC)cc(=O)n3c2CCCC3)cc1	NIH3T3 tox inconclusive
O=C(c1cccc(F)c1)N1CCC2(CC1)CC(OCC1CC1)CCO2 (configuration not stated)	none
O=C(c1ccc2cc[nH]c2c1)N1CCC2(CC1)N=C(c1ccccc1)NO2	HEK293 tox inconclusive, Luciferase inh 28µM
COc1ccc(NC(=O)C2=NO[C@@H]3CN(CCc4ccccc4)C[C@H]23)cn1	HEK293 tox 100µM
Cn1ncc2c(C(=O)NCc3cccc(Cl)c3)cc(C(C)(C)C)nc21	NIH3T3 tox inconclusive, HEK293 tox 50µM (no result: Luciferase inh, hNpr1 antagonist)
COCC(=O)N1CCc2cn(CC(C)C)c3cccc(c23)C1	NIH3T3 tox inconclusive, HEK293 tox 79µM

Source: PubChem BioAssay
